The values below come from paper PMC11062922 (Nature Chemical Biology, 2023).

Common to all, as to set-up: species or system human, MV4-11 + K-562 + COLO205 + SK-N-BE2 + OVCAR-8
The subject of one assay is EPHA2. Conditions: read-out: apparent Kd, compound concentrations: 100 nM and 1000 nM (sheet 'Samples'), n = 1.
The next assay deals with EPHA4. Conditions: read-out: apparent Kd, compound concentrations: 100 nM and 1000 nM (sheet 'Samples'), n = 1.
The test system of another assay is EPHB2. To be noted: read-out: apparent Kd, compound concentrations: 100 nM and 1000 nM (sheet 'Samples'), n = 1.
Another assay relates to EPHB4. To be noted: read-out: apparent Kd, compound concentrations: 100 nM and 1000 nM (sheet 'Samples'), n = 1.
The next assay relates to PDGFRB. To be noted: read-out: apparent Kd, compound concentrations: 100 nM and 1000 nM (sheet 'Samples'), n = 1.
Another assay has as its system PIK3CD. To be noted: read-out: apparent Kd, compound concentrations: 100 nM and 1000 nM (sheet 'Samples'), n = 1.
In another assay the test system is CSNK1D. To be noted: read-out: apparent Kd, n = 1.
Another assay deals with MAPKAPK2. To be noted: read-out: apparent Kd, compound concentrations: 100 nM and 1000 nM (sheet 'Samples'), n = 1.
A further assay concerns NLK. To be noted: read-out: apparent Kd, compound concentrations: 100 nM and 1000 nM (sheet 'Samples'), n = 1.
For the next assay, the system named is TAOK1. To be noted: read-out: apparent Kd, compound concentrations: 100 nM and 1000 nM (sheet 'Samples'), n = 1.
In the next assay the test system is TGFBR2. Conditions: read-out: apparent Kd, compound concentrations: 100 nM and 1000 nM (sheet 'Samples'), n = 1.
A further assay concerns BUB1. To be noted: read-out: apparent Kd, n = 1.
Another assay deals with MAP2K1. Conditions: read-out: apparent Kd, n = 1.
The subject of the next assay is MAP2K2. Conditions: read-out: apparent Kd; compound concentrations:100 nM and 1000 nM (sheet 'Samples'); n = 1.
Another assay relates to MAPK9. To be noted: read-out: apparent Kd; compound concentrations:100 nM and 1000 nM (sheet 'Samples'); n = 1.
The test system of the next assay is NQO1. Conditions: read-out: apparent Kd, compound concentrations: 100 nM and 1000 nM (sheet 'Samples'), n = 1.
The next assay concerns T1, DJA1.
T1 construct: gene DNAJA1
Conditions: read-out: apparent Kd; compound concentrations: 100 nM and 1000 nM (sheet 'Samples'), CATDS: 0.205535073981469; n = 1.

A further assay concerns MAP4K5. Conditions: read-out: apparent Kd, compound concentrations: 100 nM and 1000 nM (sheet 'Samples'), n = 1.
Where [1] appears, read: compound concentrations:100 nM and 1000 nM (sheet 'Samples').

Like-named read-outs stand apart in the source and are kept apart here.

As to `Cc1ccc(O)cc1Nc1ccnc2cc(-c3ccc(CN4CCCCC4)o3)ccc12` [GW557777X], the potency estimated from few doses is 18.9 nM in the assay with EPHA2 (CATDS: 3.25409539793877E-2); 10.4 nM in the assay with EPHA4 (CATDS: 4.01782030303919E-2); 7.87 nM with EPHB2 (CATDS: 4.4697919041746297E-2); 4.17 nM in the assay with EPHB4 (CATDS: 5.8010916452344102E-2); 735 nM with PDGFRB (CATDS: 1.4075910538655201E-2); 151 nM with PIK3CD (CATDS: 1.8513434924081099E-2).
On to `Nc1nc(-c2cccnc2)c(-c2ccnc3ccccc23)s1` [GW684083X], for which the potency estimated from few doses in the assay on CSNK1D (setting [1]) is 2190 nM.
As for `CS(=O)(=O)CCNCc1ccc(-c2ccc3ncnc(Nc4ccc(OCc5cccc(F)c5)c(C(F)(F)F)c4)c3c2)o1` [GW576484X], the potency estimated from few doses with MAPKAPK2 (CATDS: 5.1625153721040297E-2) was 1830 nM; with NLK (CATDS: 4.7895996711747497E-2), 2180 nM; in the assay with TAOK1 (CATDS: 9.5612553502410894E-2), 618 nM.
`Cl.Oc1cccc(Nc2ccnc3cc(-c4ccncc4)ccc23)c1` [GW494601A]: the potency estimated from few doses with EPHA2 (CATDS: 2.3824924917130601E-2) was 600 nM; in the assay on EPHA4 (CATDS: 3.3294473343985699E-2) it was 165 nM; with EPHB2 (CATDS: 2.64855925277621E-2), 385 nM; with EPHB4 (CATDS: 3.7673587952975797E-2) it was 110 nM; in the assay on NLK (CATDS: 1.9274779311166401E-2) it was 1830 nM; with PDGFRB (CATDS: 1.9069305404636899E-2), 1970 nM. Besides, the potency estimated from few doses in the assay with TGFBR2 (CATDS: 0.14921911016535599) is 5.06 nM.
Take `CS(=O)(=O)Cc1ccc(Nc2nccc(-c3c(-c4cccc(NC(=O)C5CCCCC5)c4)nn4ncccc34)n2)cc1` [GSK350559A]: the potency estimated from few doses was 267 nM with BUB1 (setting [1]), 2430 nM in the assay on MAP2K1 (setting [1]), 1550 nM in the assay with MAP2K2 and 932 nM with MAPK9.
As to `COc1ccc(Nc2nccc(N3CCC(NC(=O)Nc4ccc5c(c4)OCO5)C3)n2)cc1` (stereo not shown) [GSK1379745A], the potency estimated from few doses in the assay with CSNK1D (compound concentrations: 100 nM and 1000 nM (sheet 'Samples'), CATDS: 3.4846409929325597E-2) is 2080 nM; in the assay on MAP2K1 (compound concentrations: 100 nM and 1000 nM (sheet 'Samples'), CATDS: 3.9281553351087697E-2), 1560 nM; in the assay on NQO1 (CATDS: 4.3711719751433897E-2), 1250 nM; in the assay with TAOK1 (CATDS: 4.1153987901417902E-2), 1410 nM.
As for `Cc1ccc(O)cc1Nc1ccnc2cc(-c3ccccn3)ccc12.Cl` [GW440139A], the potency estimated from few doses in the assay on EPHA2 (CATDS: 2.9853649287190101E-2) is 529 nM; in the assay with EPHA4 (CATDS: 5.0335970342337201E-2), 81.6 nM; in the assay with EPHB2 (CATDS: 6.0515406545195598E-2) it was 52 nM; in the assay with EPHB4 (CATDS: 9.4734389919906598E-2), 20.9 nM; with MAPKAPK2 (CATDS: 2.53755109568197E-2) it was 1570 nM; in the assay with TGFBR2 (CATDS: 0.155660799519896), 9.12 nM.
Take `Cl.Cl.Cl.c1ccc(Oc2ccc(Nc3ccnc4cc(-c5ccc(CN6CCNCC6)o5)ccc34)cc2)nc1.c1ccc(Oc2ccc(Nc3ccnc4cc(-c5ccc(CN6CCNCC6)o5)ccc34)cc2)nc1` [GW567142A]: the potency estimated from few doses in the assay with NQO1 (CATDS: 1.8216900253795E-2) was 1580 nM.
Regarding `CN1C(=O)c2ccccc2N(C)c2nc(Nc3cnn(C4CCNCC4)c3)ncc21` [XMD-17-51], the potency estimated from few doses in the assay with PIK3CD (CATDS: 3.4664155585902003E-2) was 111 nM; in the assay on TAOK1 (CATDS: 5.6290782434041703E-2), 40.7 nM; with TGFBR2 (CATDS: 1.41245865647958E-2), 1610 nM.
Turning to `NC(=O)c1cccc(Nc2nccc(Nc3cccc4[nH]ncc34)n2)c1` [GW782612X], in the assay on TGFBR2 (CATDS: 0.37560252723777299), the potency estimated from few doses is 17 nM.
`COc1ccccc1CNC1=NC(=O)/C(=C/c2ccc3ncccc3c2)S1` [RO4503315-000]: in the assay on TAOK1 (CATDS: 7.1757893284069299E-2), the potency estimated from few doses was 1130 nM.
Take `COc1cc(Nc2nccc(N3CCC(NC(=O)c4cccc(C#N)c4)C3)n2)cc(OC)c1OC` (stereo not shown) [GSK1379751A]: the potency estimated from few doses in the assay with DJA1 is 817 nM.
As to `CC(C)c1nc(-c2cccc(NS(=O)(=O)c3ccccc3)c2)c(-c2ccnc(Nc3ccc4c(c3)CN(C)CC4)n2)s1` [GSK1649598A], the potency estimated from few doses with BUB1 (compound concentrations: 100 nM and 1000 nM (sheet 'Samples'), CATDS: 1.7014993428197001E-2) was 579 nM; in the assay with MAP4K5 (CATDS: 1.3446008257637299E-2), 1320 nM; in the assay on TAOK1 (CATDS: 1.55271176192178E-2), 769 nM.
As to `COc1ccc(-n2cnc3c(N)ncnc32)cc1` [SKF-97236], the potency estimated from few doses is 1970 nM in the assay on PDGFRB (CATDS: 0.12494680251160301) and 222 nM in the assay on PIK3CD (CATDS: 0.374681686981787).
As for `Cc1nn(C)c2cc(N(C)c3ccnc(Nc4cccc(S(N)(=O)=O)c4)n3)ccc12.Cl` [GW770220A], in the assay with NLK (CATDS: 0.27942165636777999), the potency estimated from few doses is 1030 nM.
Turning to `COc1cc(Nc2ccnc3cc(-c4ccncc4)ccc23)cc(OC)c1OC.Cl` [GW494610A], the potency estimated from few doses in the assay with EPHA2 (CATDS: 2.8855283068255098E-2) is 577 nM; in the assay on MAP4K5 (CATDS: 2.1260288667502202E-2), 2030 nM; in the assay with MAPKAPK2 (CATDS: 2.2209833673663099E-2), 1620 nM; in the assay on NLK (CATDS: 5.2882757998729699E-2), 110 nM; in the assay on PDGFRB (CATDS: 4.8396986719482699E-2), 136 nM.
